# Experimental data: the supplement of paper PMC9694430
# Where a name gives a salt, the structure may show the parent alone.
# Legend:
# Assay in all cases: thermal shift delta Tm vs DMSO control; higher = stronger stabilization (binding)
# Conditions in all cases: 12.5 µM; protein concentration 2 µM
# LOC_OS01G01410-cb001 = system: LOC_OS01G01410-cb001
# In short: (§1)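 Rice kinase domain constructs were expressed in E. coli, purified, and tested by differential scanning fluorimetry with compound added in DMSO. Each well of a 96-well plate held 19.5 μl of 2 μM kinase in 100 mM potassium phosphate pH 7.5, 150 mM NaCl, 10% glycerol and 5 × SYPRO Orange, and fluorescence was read from 25°C to 95°C at 0.05°C/s. The melting temperature shift is the mean of triplicates, taken against protein with DMSO alone after Boltzmann fitting.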
# LOC_OS01G02750-cb003 = system: LOC_OS01G02750-cb003
# In short: as §1
# LOC_OS01G10900-cb004 = system: LOC_OS01G10900-cb004
# In short: as §1
# LOC_OS01G13800-cb001 = system: LOC_OS01G13800-cb001
# In short: as §1
# LOC_OS01G14860-cb001 = system: LOC_OS01G14860-cb001
# In short: as §1
# LOC_OS01G21960-cb002 = system: LOC_OS01G21960-cb002
# In short: as §1
# LOC_OS01G48390-cb002 = system: LOC_OS01G48390-cb002
# In short: as §1
# LOC_OS01G51400-cb002 = system: LOC_OS01G51400-cb002
# In short: as §1
# LOC_OS01G52050-cb004 = system: T1, LOC_OS01G52050-cb004
# T1 sequence (whole entry): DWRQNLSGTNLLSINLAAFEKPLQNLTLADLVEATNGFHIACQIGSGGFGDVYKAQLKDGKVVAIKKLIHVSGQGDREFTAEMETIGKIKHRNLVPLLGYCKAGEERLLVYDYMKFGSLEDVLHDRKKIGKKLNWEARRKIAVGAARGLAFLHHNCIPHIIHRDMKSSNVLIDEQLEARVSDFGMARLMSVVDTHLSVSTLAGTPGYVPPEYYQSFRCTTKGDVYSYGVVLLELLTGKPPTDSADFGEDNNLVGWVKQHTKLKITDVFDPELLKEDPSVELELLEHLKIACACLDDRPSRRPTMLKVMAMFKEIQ
# In short: as §1
# LOC_OS01G39600-cb002 = system: LOC_OS01G39600-cb002
# In short: as §1
SMILES,thermal shift delta Tm (LOC_OS01G01410-cb001) [°C],thermal shift delta Tm (LOC_OS01G02750-cb003) [°C],thermal shift delta Tm (LOC_OS01G10900-cb004) [°C],thermal shift delta Tm (LOC_OS01G13800-cb001) [°C],thermal shift delta Tm (LOC_OS01G14860-cb001) [°C],thermal shift delta Tm (LOC_OS01G21960-cb002) [°C],thermal shift delta Tm (LOC_OS01G48390-cb002) [°C],thermal shift delta Tm (LOC_OS01G51400-cb002) [°C],thermal shift delta Tm (LOC_OS01G52050-cb004) [°C],thermal shift delta Tm (LOC_OS01G39600-cb002) [°C]
Cc1cc(O)c2c(c1)C(=O)c1cccc(O)c1C2=O [Chrysophanic Acid],-0.01,-3.42,1.45,0.25,0.31,0.83,1.12,-0.16,-0.47,
COC(=O)[C@]12CCC(C)(C)C[C@H]1[C@H]1C(=O)C=C3[C@@]4(C)C=C(C#N)C(=O)C(C)(C)[C@@H]4CC[C@@]3(C)[C@]1(C)CC2 [Bardoxolone Methyl],-2.64,0,-14.8,-0.32,-4.11,-0.25,-0.51,-7.84,-10.5,
CC[C@@H]1C(=O)N(C)c2cnc(Nc3ccc(C(=O)N[C@H]4CC[C@H](N5CCN(CC6CC6)CC5)CC4)cc3OC)nc2N1C(C)C [Volasertib (BI 6727)],0.74,0.38,0.15,0.22,0.21,0.37,0.32,0.11,0.22,0.25
CNC(=O)c1cc(COc2nnc(Nc3ccc(Cl)cc3)c3ccoc23)ccn1 [Telatinib],0.67,0.92,0.29,0.36,0.15,0.85,0.26,0.08,0.21,-0.38
O=C(O[C@@H]1Cc2c(O)cc(O)cc2O[C@@H]1c1cc(O)c(O)c(O)c1)c1cc(O)c(O)c(O)c1 [(-)-Epigallocatechin Gallate],0.41,,-1.77,3.77,3.47,4.17,1.57,0.81,2.23,1.4
CC(C)=CC[C@@H](O)C1=CC(=O)c2c(O)ccc(O)c2C1=O [Shikonin],5.01,17.4,9.19,2.82,7.52,1.95,5.3,18.6,12.1,
CC(=O)O/N=C1/C(c2c(O)[nH]c3cc(Br)ccc23)=Nc2ccccc21 [BIO-acetoxime],2.35,-1.15,-2.37,,6.31,0.48,3.95,0.25,0.12,-0.05
COc1ccc(COc2ccc(Cc3cnc(N)nc3N)cc2OC)cc1,-0.12,1.12,2.07,0.44,0.12,0.25,-0.01,0.2,0.04,0.89
O=C(O)c1cc(O)c2c(c1)[C@@H]([C@H]1c3cc(C(=O)O)cc(O)c3C(=O)c3c(O[C@@H]4O[C@H](CO)[C@@H](O)[C@H](O)[C@H]4O)cccc31)c1cccc(O[C@@H]3O[C@H](CO)[C@@H](O)[C@H](O)[C@H]3O)c1C2=O [Sennoside B],4.96,27.3,6.66,2.08,4.72,3.52,4.78,,8.22,
CC(=O)Nc1nc(C)c(-c2ccc(Cl)c(S(=O)(=O)NCCO)c2)s1,0.98,1.63,1.52,0.63,0.16,1.07,0.24,0.16,0.93,-0.18
O=c1[nH]nc(Sc2ncc([N+](=O)[O-])s2)n1-c1ccc2c(c1)OCCO2,1.48,,8.23,1.65,2.21,1.25,2.84,-0.65,-3.66,
CCCCCCCCc1ccc(CCC(N)(CO)CO)cc1 [Fingolimod (FTY720) HCl],-0.88,0.17,-0.2,-1.96,-1.24,-0.97,-0.85,-1.12,-0.88,
CN1CCN(c2ccc(Nc3cc(-c4cccc(-n5ccc6cc(C7CC7)cc(F)c6c5=O)c4CO)cn(C)c3=O)nc2)CC1,0.08,-0.04,0.34,-0.27,0.17,0.86,0.24,0.38,0.27,
CCN(CC)CCNC(=O)c1c(C)[nH]c(/C=C2\C(=O)Nc3ccc(F)cc32)c1C [Sunitinib Malate],4.49,1.04,0.54,-0.1,1.29,2.13,2.08,0,7.04,2.58
Cc1cc(C(=O)NOCCO)c(Nc2ccc(I)cc2F)n(C)c1=O,0.56,0.29,0.4,0.2,0.16,0.85,0.25,-0.04,-0.21,-0.46
CCc1nc(-c2cccc(C)c2)c(-c2ccnc(NC(=O)c3ccccc3)c2)s1,0.24,0.26,0.38,-0.71,0.27,-0.03,0.28,0.2,0.24,0.93
Cc1ccc(NC(=O)Nc2cc(C(F)(F)F)ccc2F)cc1Nc1ccc2c(c1)NC(=O)/C2=C\c1ccc[nH]1,0,4.91,-0.66,3.11,2.49,4.16,3.2,,4.68,2.94
